Test results as given in PubChem BioAssay AID504465 (National Center for Advancing Translational Sciences (NCATS), 2011).
About 210 (10%) of roughly 2,100 compounds were called active. Another 53% or so got no clear call; they are omitted. This is one part of the list. Unmarked numbers belong to inactive results. The call rests on the fitted dose curve; in most records, active means well fitted inhibition curve with a large enough effect; inconclusive means small, poorly fitted or top-dose-only effect, or effect the other way; inactive means no such curve, though single readings can be large or run the other way.

test: IN Cell qHTS Assay for Inhibitors of the mTORC1 Signaling Pathway in MEF (Tsc2-/-, p53-/-) Cells: Sytravon; conditions: phospho-rpS6 immunofluorescence, 24 h; series mostly up to 38.3 µM; activity, negative = inhibition: at the top concentration; further: nearly all actives have a fitted effect of over 60% in size
Procedure, shortened: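 Immunofluorescence of rpS6 phosphorylation (Ser235/236) in mouse embryonic fibroblasts lacking Tsc2 and p53, after 24 h compound exposure; Hoechst-normalized signal imaged, each well scored as % active cells relative to rapamycin (7.5 nM) and DMSO controls.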
Potency means the concentration at half of the fitted maximal effect.

First: CCOc1ccc(OCC)c(NC(=O)Cn2nc(CC)n3c(cc4sccc43)c2=O)c1
Second: Cc1ccc(OCC(=O)Nc2nnc(SCc3cc(=O)n4cc(C)ccc4n3)s2)cc1
The “activity, negative = inhibition” value of the first is higher: 4.76% for the first, 2.68% for the second.

First: O=c1c2ccccc2n(Cc2cccc(F)c2)c(=O)n1Cc1ccccc1Cl
Second: Cc1cccc(NC(=O)Cn2nc(-c3ccc(Cl)cc3)c3ccccc3c2=O)c1
The “activity, negative = inhibition” value of the first is higher: -28.4% for the first, -100% for the second.

First: COCCn1c(=O)[nH]c2cc(C(=O)N3CCN(c4ccc(Cl)cc4)CC3)ccc2c1=O
Second: CCn1c2c(c(=O)n3ncc(C(=O)N4CCN(c5ccc(Cl)cc5)CC4)c13)CN(Cc1ccc(OC)cc1)CC2
The “activity, negative = inhibition” value of the first is higher: 29.5% for the first, -6.81% for the second.

First: COc1ccccc1CN1COc2ccc3c(oc(=O)c4ccccc43)c2C1
Second: COc1cc(C(=O)N2CCc3c([nH]c4ccccc34)C2c2ccc(C)cc2)cc(OC)c1OC (stereo not drawn)
The “activity, negative = inhibition” value of the first is higher: -13.4% for the first, -41.5% for the second.

Compared with `CC(C)CN(CC(C)C)c1nnc(NC(=O)Nc2cccc(C(F)(F)F)c2)s1`, `Cc1ccc(CNS(=O)(=O)c2cc(C(=O)Nc3cccc(C(F)(F)F)c3)ccc2F)cc1` is lower in “activity, negative = inhibition” value: 2.09% for the first, -5.56% for the second.

Going from `COc1ccc(OC)c(NS(=O)(=O)c2ccc3c(c2)C(C)(C)C(=O)N3C)c1` to `CC1C(=O)Nc2ccc(S(=O)(=O)Nc3ccccc3Br)cc2NC1=O` (stereo not drawn), the “activity, negative = inhibition” value falls from -4.35% to -11.9%.

First: O=C(Cn1c(=O)oc2cc(S(=O)(=O)NCc3ccccc3)ccc21)NCc1ccc(Cl)cc1
Second: Cc1ccc(CNCc2c(C(=O)O)n(Cc3ccc(C)cc3)c3cc(C)ccc23)cc1
The “activity, negative = inhibition” value of the first is higher: 0% for the first, -13.3% for the second.

Compared with `CC(C)(C)c1ccc(C(=O)N2CCCCC2CCN2CCCCC2)cc1` (stereo not drawn), `COc1ccc(NC(=O)c2c(C)oc3ccc(O)c(CN4CCCCCC4)c23)cc1` is higher in “activity, negative = inhibition” value: -14.5% for the first, -14.3% for the second.

First: CC(C)(C)c1ccc(C2NC(=O)c3n[nH]c(-c4cccs4)c32)cc1 (stereo not drawn)
Second: CCOC(=O)c1ccc(N2C(=O)c3n[nH]c(-c4cccs4)c3C2c2ccc(CC)cc2)cc1 (stereo not drawn)
The “activity, negative = inhibition” value of the first is lower: -100% for the first, -94.6% for the second.

Going from `Cc1ccc(C)c(NC(=O)Cn2cc(C(=O)c3cccs3)c3ccccc32)c1` to `CCCN(C(=O)Cn1ncc2c([nH]c3ccc(C)cc32)c1=O)c1ccccc1C`, the “activity, negative = inhibition” value rises from -9.22% to 1.08%.

Going from `Cc1ccc(NC(=O)CSc2nc(-c3cccs3)cc(C(F)(F)F)n2)cc1C` to `COc1ccc(NC(=O)CCS(=O)(=O)c2nc(-c3cccs3)cc(C(F)(F)F)n2)cc1`, the “activity, negative = inhibition” value rises from -19.5% to -14.4%.

Compared with `Cn1c(=O)c2c(-c3ccc(Br)cc3)n(Cc3ccc(F)cc3)cc2n(C)c1=O`, `Cc1ccccc1NC(=O)CCn1cnc2onc(-c3ccc(F)cc3)c2c1=O` is higher in “activity, negative = inhibition” value: -79.2% for the first, -0.638% for the second.

First: CSc1ccccc1NC(=O)CCS(=O)(=O)c1nc(-c2cccs2)cc(C(F)(F)F)n1
Second: CCc1ccccc1NC(=O)CSc1nnc(COc2ccccc2Cl)o1
The “activity, negative = inhibition” value of the first is higher: 3.05% for the first, 2.63% for the second.

Compared with `COc1ccc(NC(=O)C2CCC(CNS(=O)(=O)c3ccc(Br)s3)CC2)cc1OC` (stereo not drawn), `CC(=O)N1c2ccc(S(=O)(=O)NCC3CCC(C(=O)Nc4cccc(F)c4)CC3)cc2CC1C` (stereo not drawn) is higher in “activity, negative = inhibition” value: -78.3% for the first, -6.44% for the second.

Going from `c1ccc(N2CCN(c3ncnc4c3nc3n4CCCCC3)CC2)cc1` to `Cc1oc2ncnc(N3CCCCC3)c2c1C(=O)N1CCN(c2cccc(Cl)c2)CC1`, the “activity, negative = inhibition” value rises from -7.73% to -0.832%.

First: CC(=O)c1ccc(N2CCN(c3ncnc4c3c(-c3ccccc3)cn4-c3cccc(C)c3)CC2)cc1
Second: Cc1ccccc1S(=O)(=O)Cc1ccc(C(=O)N2CCN(c3cccc(Cl)c3)CC2)o1
The “activity, negative = inhibition” value of the first is higher: 6.25% for the first, -13.2% for the second.

First: CCCc1cc(N2CCN(c3ccccc3)CC2)n2cnnc2n1
Second: CCCS(=O)(=O)c1ncc(Cl)c(C(=O)N2CCN(c3ccc(OC)cc3)CC2)n1
The “activity, negative = inhibition” value of the first is lower: -1.92% for the first, 0% for the second.

Going from `Cc1c(Cl)cccc1NC(=O)c1ccc2c(c1)nnn2C1CCCC1` to `O=C(Nc1nnc(-c2cc(Cl)ccc2Cl)o1)c1ccc2c(c1)OCCO2`, the “activity, negative = inhibition” value rises from -0.577% to 15.6%.

First: Nc1c(C(=O)c2ccc(F)cc2)sc(Nc2ccccc2F)c1S(=O)(=O)c1ccc(Br)cc1
Second: COC(=O)c1ccc([C@H]2Nc3ccc(S(=O)(=O)Nc4ccc(F)cc4)cc3[C@H]3C=CC[C@H]32)cc1
The “activity, negative = inhibition” value of the first is higher: 0.296% for the first, -20.2% for the second.

First: COc1ccc(OC2CCN(S(=O)(=O)c3ccc(OC)cc3)CC2)cc1
Second: COC(=O)c1sc2cccc(F)c2c1S(=O)(=O)N1CCN(c2cccc(OC)c2)CC1
The “activity, negative = inhibition” value of the first is lower: -7.91% for the first, 0.892% for the second.

Going from `Cc1cc(-c2ccc(C)c(S(=O)(=O)N3CCOc4ccc(Cl)cc43)c2)on1` to `Cc1cc(-c2ccc(S(=O)(=O)Nc3cc(Cl)ccc3C)s2)on1`, the “activity, negative = inhibition” value falls from -4.75% to -20%.

Going from `COC(=O)COc1ccc(-c2nnc(Nc3ccc(O)cc3)c3ccccc23)cc1` to `COc1ccc(C(=O)NC(c2ccccc2Cl)c2cc(Cl)c3cccnc3c2O)cc1` (stereo not drawn), the “activity, negative = inhibition” value rises from -15.2% to 0%.

Going from `CCCCC(=O)Nc1nnc(S(=O)(=O)N2CCCCCC2)s1` to `COc1cccc(CNC(=O)C2Cc3cc(S(=O)(=O)N4CCCCCC4)ccc3N2C(C)=O)c1` (stereo not drawn), the “activity, negative = inhibition” value rises from -15.2% to 0%.

Compared with `CCN(CC)CCCNc1ncnc2c1cnn2-c1ccc(C)c(C)c1`, `Cc1ccc(-n2c(SCc3ccccc3C)nc3[nH]ncc3c2=O)cc1C` is lower in “activity, negative = inhibition” value: 6.25% for the first, 0% for the second.

Compared with `O=C(Nc1ccc(F)cc1F)N1CCN(c2ccc(Cl)c(Cl)c2)CC1`, `Cc1ccc2nc(N3CCC(C(=O)N4CCN(c5cccc(Cl)c5)CC4)CC3)[nH]c2c1` is higher in “activity, negative = inhibition” value: -14.8% for the first, 10.7% for the second.

First: Cc1cc2c(cc1C)NC(CC(=O)Nc1ccccc1)C(=O)N2 (stereo not drawn)
Second: Cc1cc(C)cc(-n2c(SCC(N)=O)nc3c([nH]c4ccccc43)c2=O)c1
The “activity, negative = inhibition” value of the first is higher: -11.2% for the first, -14.5% for the second.

Compared with `CNS(=O)(=O)c1cn(CC(=O)N2CCN(c3cccc(Cl)c3)CC2)cc1S(=O)(=O)NC`, `Cc1scc(CN2CCN(c3ccccc3F)CC2)c1C` is higher in “activity, negative = inhibition” value: -5.97% for the first, -3.84% for the second.

Compared with `COc1ccc(N2CCN(C(CNC(=O)C(=O)NCc3ccc(F)cc3)c3cccnc3)CC2)cc1` (stereo not drawn), `COc1cccc(-c2cc(C(=O)Nc3ccn(Cc4ccc(C)cc4)n3)no2)c1` is higher in “activity, negative = inhibition” value: -3.11% for the first, 24.6% for the second.

`COc1ccc(NC(=O)c2c(NCc3ccc(C)o3)sc3c2CCC(C)C3)c(OC)c1` (stereo not drawn) and `COc1ccc(Cl)cc1NC(=O)c1c(NCc2ccc(C)o2)sc2c1CCC(C)C2` (stereo not drawn) are the same in “activity, negative = inhibition” value: 0% for the first, 0% for the second.

Compared with `Cc1ccc2nc(/C(C#N)=C/c3cccc(Br)c3)[nH]c2c1`, `Cc1cccc(C2C=C(c3ccc(C)c(C)c3)Nc3nnnn32)c1` (stereo not drawn) is higher in “activity, negative = inhibition” value: -32% for the first, 0% for the second.

First: CCc1ccc(S(=O)(=O)c2nnn(-c3cccc(C)c3)c2N)cc1
Second: CCS(=O)(=O)c1ncc(Cl)c(C(=O)Nc2c(C(=O)Nc3cccc(C)c3)oc3ccccc23)n1
The “activity, negative = inhibition” value of the first is higher: 2.14% for the first, -11.7% for the second.

Going from `COc1ccc(/C=C/c2nc(C#N)c(NC3CCCCC3)o2)cc1OC` to `O=C(Nc1ccc(C(F)(F)F)cc1)c1cc(S(=O)(=O)NC2CCCCCC2)ccc1F`, the “activity, negative = inhibition” value rises from -11.3% to 6.25%.

`COc1ccc(Cl)cc1NC(=O)c1c(NCc2cccs2)sc2c1CCC(C)C2` (stereo not drawn) and `COc1ccc(Cl)cc1NC(=O)c1c(NCc2cccnc2)sc2c1CCC(C)C2` (stereo not drawn) are the same in “activity, negative = inhibition” value: 0% for the first, 0% for the second.

First: CCCCC(=O)OC1=C(C(=O)c2ccccc2)N(CCC)S(=O)(=O)c2ccccc21
Second: CC(=O)Nc1c(C(=O)Nc2ccccc2F)oc2ccccc12
The “activity, negative = inhibition” value of the first is higher: -13.9% for the first, -23.3% for the second.

Going from `CN(C)CCNC(=O)c1ccc(-n2c(-c3ccccc3)cc3c2CCCCC3)cc1` to `CN(C)C(=O)c1c(NC(=O)c2ccccc2F)sc2c1CCCC2`, the “activity, negative = inhibition” value rises from -13.6% to 3.93%.

Going from `CCSc1ncc(Cl)c(C(=O)Nc2ccc(S(=O)(=O)N3CCCCC3CC)cc2)n1` (stereo not drawn) to `CC1=C(C(=O)Nc2ccccc2)C(c2cccnc2)n2nc(SCc3ccccc3F)nc2N1` (stereo not drawn), the “activity, negative = inhibition” value rises from -7.02% to 4.84%.

For `COc1cc2nc(Nc3ccc(C)c(C)c3)nc(N)c2cc1OC`, the Potency was 4.14 µM (active).
For `CCOC(=O)c1ccc(N2C(=O)c3n[nH]c(-c4cccs4)c3C2c2cccc(F)c2)cc1` (stereo not drawn), the Potency was 13.1 µM (active).
For `Cc1ccc(F)cc1NC(=O)CSc1nc(-c2cccs2)cc(C(F)(F)F)n1`, the Potency was 11.7 µM (active).
In the case of `COc1ccc(NC(=O)CCS(=O)(=O)c2nc(-c3cccs3)cc(C(F)(F)F)n2)cc1OC`, the Potency is reported as 16.5 µM (active).
For `O=C(CCS(=O)(=O)c1nc(-c2cccs2)cc(C(F)(F)F)n1)Nc1cc(Br)ccc1O`, the Potency was 7.36 µM (active).
In the case of `Cc1cccc(N2CCN(c3ncnc4c3nc3n4CCCCC3)CC2C)c1` (stereo not drawn), the Potency is reported as 14.7 µM (active).
For `CCCCC1CCC(C(=O)N2CC(=O)Nc3ccc(F)cc3C2c2ccc(F)cc2)CC1` (stereo not drawn), the Potency was 16.5 µM (active).
For `Cc1cccc(Nc2nnc(-c3ccc(C)c(S(=O)(=O)N4CCN(C)CC4)c3)c3ccccc23)c1`, the Potency was 14.7 µM (active).
With `COc1ccc(Nc2nnc(-c3ccc(C)c(S(=O)(=O)N4CCN(C)CC4)c3)c3ccccc23)cc1` the Potency was 16.5 µM (active).
For `Cc1ccc(-c2nnc(Nc3cccc(Cl)c3)c3ccccc23)cc1S(=O)(=O)N1CCN(C)CC1`, the Potency was 9.27 µM (active).
For `CS(=O)(=O)c1ncc(Cl)c(C(=O)N2CCN(c3cccc(Cl)c3)CC2)n1`, the Potency was 0.521 µM (active).
In the case of `CCS(=O)(=O)c1ncc(Cl)c(C(=O)N2CCN(c3cccc(Cl)c3)CC2)n1`, the Potency is reported as 2.61 µM (active).
For `CCS(=O)(=O)c1ncc(Cl)c(C(=O)N2CCN(c3ccc(OC)cc3)CC2)n1`, the Potency was 4.65 µM (active).
For `Cc1cccc(-n2nnnc2S(C)(=O)=O)c1`, the Potency was 1.47 µM (active).
For `COc1cccc(-c2nnc3sc(CN4CCCCC4)cn23)c1`, the Potency was 14.7 µM (active).
With `COc1cc(C(=O)n2nc(C)c(Sc3ccc(Cl)cc3)c2C)cc(OC)c1OC` the Potency was 11.7 µM (active).
In the case of `CC(C)(C)C1CCc2c(sc(NC(=O)c3cccc(Cl)c3)c2C(N)=O)C1` (stereo not drawn), the Potency is reported as 7.36 µM (active).
For `CCS(=O)(=O)c1ncc(Cl)c(C(=O)Nc2ccc(S(=O)(=O)N(C)c3ccccc3)cc2)n1`, the Potency was 0.927 µM (active).
With `CCS(=O)(=O)c1ncc(Cl)c(C(=O)Nc2ccccc2)n1` the Potency was 2.61 µM (active).
In the case of `CCCS(=O)(=O)c1ncc(Cl)c(C(=O)Nc2c(C(=O)Nc3ccccc3)oc3ccccc23)n1`, the Potency is reported as 2.07 µM (active).
For `CCNC(=O)c1c(NC(=O)c2nc(S(=O)(=O)CC)ncc2Cl)sc2c1CCCC2`, the Potency was 2.07 µM (active).
